Records with an inconclusive call do not appear. The list shows a part of the results. Activity calls are given as the source filed them. Unless noted, calls follow the shape of the full dose curve.

A short description of test [1]: qHTS for Inhibitors of the Functional Ribonucleoprotein Complex (vRNP) of Lassa (LASV) Arenavirus: Viability assay - alamar blue signal for LASV Primary Screen (AID 1347083; calls by dose curve; tested in HEK293 reporter line; also: potency is read from the fitted curve at half-maximal effect; nearly all actives have a fitted effect of over 80% in size). (Quantitative high-throughput screening tests each substance at several concentrations.)
Test [2] in a line: qHTS for Inhibitors of the Functional Ribonucleoprotein Complex (vRNP) of Lymphocytic Choriomeningitis Arenaviruses (LCMV): Viability assay - alamar blue signal for LCMV Primary Screen (AID 1347085; calls by dose curve; tested in HEK293 reporter line; also: nearly all actives have a fitted effect of over 80% in size; also: potency is read from the fitted curve at half-maximal effect).
Test [3] is described as follows: Primary qHTS for inhibitors of SARS-S pseudo-typed particle cell entry (AID 1479145). Also: nearly all actives have a fitted effect of over 45% in size.
The nature of test [4]: Primary qHTS for Huh7 cytotoxicity: counterscreen for inhibitors of MERS-S pseudotyped particle cell entry (AID 1479147). Particulars: outcome: dose series up to 57.1 µM unless noted.
A short description of test [5]: Primary qHTS for inhibitors of MERS-S pseudo-typed particle cell entry (AID 1479149). Also: nearly all actives have a fitted effect of over 60% in size.
Test [6] is described as follows: Primary qHTS for Vero E6 cytotoxicity: counterscreen for inhibitors of SARS-S pseudo-typed particle cell entry (AID 1479150). The note with it: outcome: dose series up to 57.1 µM unless noted.
Test [7] in a line: Confirmatory qHTS to identify inhibitors of SARS-CoV-2 cell entry (AID 1645844). Also: potency is read from the fitted curve at half-maximal effect; nearly all actives have a fitted effect of over 45% in size. The procedure, abridged: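 HEK293-ACE2, overnight seeding; cpd 1 h, 37C/5% CO2; + SARS-CoV-2-S MLV PP (Wuhan-Hu-1, ΔC19); 48 h; Bright-Glo luminescence. Data normalised to S PP and bald PP wells.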
A short description of test [8]: Cytotoxicity counterscreen for inhibitors of SARS-CoV-2 cell entry (AID 1645845). Also: % is scaled to controls: 0 for no effect and ±100 for the full control effect; nearly all actives have a fitted effect of over 50% in size. The method, boiled down:
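Counterscreen run in the same HEK293-ACE2 line as the pseudotyped-particle entry assay, without particles. Viability after 48 h at 37 C was read as ATP luminescence, scaled between cell-containing and cell-free wells.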

Test [9] in a line: Primary qHTS to identify inhibitors of SARS-CoV-2 cell entry (AID 1645846). Also: nearly all actives have a fitted effect of over 45% in size. Particulars: activity change, negative = inhibition: at 57.1 µM (top of the series) unless noted. The procedure, abridged:
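HEK293-ACE2 (Expi293F, stable hACE2), 1500 cells/well, o/n 37C; cpd 23 nL pin, 1 h; MLV-PP w/ SARS-CoV-2-S (Wuhan-Hu-1, Δ19 C-term); 48 h 37C; Bright-Glo luminescence; normalized vs S-PP and bald PP.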

The nature of test [10]: qHTS profiling of the MIPE4 collection as inhibitors of Plasmodium falciparum (3D7) proliferation (AID 743344; call rule not given here;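 also: scaled between DMSO vehicle wells and 0.29 µM artemisinin as full inhibition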). Particulars: P. falciparum 3D7 in erythrocytes, SYBR Green DNA fluorescence, 72 h; at 28.5 µM (top of the series) unless noted. The method, boiled down:
(§1)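 Parasite DNA was quantified by SYBR Green I fluorescence (ex 485, em 535 nm) after overnight lysis in saponin/Triton buffer at room temperature. Cultures at 0.3% parasitemia and 2.5% hematocrit were first exposed to compound for 72 h at 37 C; signals were normalised to artemisinin (0.29 uM) and vehicle wells.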

Test [11] can be described thus: qHTS profiling of the MIPE4 collection as inhibitors of Plasmodium falciparum (DD2) proliferation (AID 743345; call rule not given here). The note with it: P. falciparum Dd2 in erythrocytes, SYBR Green DNA, 72 h; at 28.5 µM (top of the series) unless noted. The procedure, abridged: as §1
Test [12] in a line: qHTS profiling of the MIPE4 collection as inhibitors of Plasmodium falciparum (DD2) proliferation (Rep 2) (AID 743346; call rule not given here). Particulars: P. falciparum Dd2 in erythrocytes, SYBR Green DNA, 72 h; at 28.5 µM (top of the series) unless noted. The method, boiled down: as §1
Test [13] deals with Alpha-galactosidase (Coffea arabica) (UniProt Q42656). In words: Counterscreen for Glucocerebrosidase Inhibitors: qHTS Assay for Coffee Bean alpha-Galactosidase at pH 5.9 (AID 998; active = well fitted curve in the direction sought with a large enough effect; an effect the other way counts as inactive or inconclusive;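 also: plate controls were uninhibited enzyme for no effect and no-enzyme basal signal for full effect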). The method, boiled down:
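Enzyme 2 nM + cpd (0.7 nM–77 uM titration) + 4-MU-alpha-Gal 80 uM, pH 5.9 citrate/Tween-20, RT 20 min, NaOH/glycine stop pH 10, fluor 365/440. Normalized to no-enzyme and full-activity controls; Hill-fit AC50.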
For orientation: Counterscreens check selectivity or assay interference.

Test [14] in a line: Inducers of the Endoplasmic Reticulum Stress Response (ERSR) in human glioma: Validation (AID 504836; active = well fitted curve in the direction sought with a large enough effect; an effect the other way counts as inactive or inconclusive; also: 0% is about no effect). The procedure, abridged: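 Stably transfected U87-MG glioma cells carrying a GRP78-based luciferase sensor; 16 h compound incubation. Luminescence end-point read 10 min after Bright-Glo addition at room temperature.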
The nature of test [15]: Confirmatory qHTS for VERO E6 Cytotoxicity Assay: Counterscreen for SARS-CoV-2 CPE Assay (AID 1508605). Also: potency is read from the fitted curve at half-maximal effect; nearly all actives have a fitted effect of over 60% in size.
Test [16] deals with Peroxisome proliferator-activated receptor delta (Homo sapiens) (UniProt Q03181). As to the kind of experiment: qHTS assay for small molecule agonists of peroxisome proliferator-activated receptor delta signaling (AID 588534).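 Also: 0% = DMSO basal wells and 100% = positive control agonist at 10 µM.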 The procedure, abridged:
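Titration series tested in agonist mode on beta-lactamase reporter cells; 18 hrs at 37 C after a 5 hr pre-incubation. Readout: CCF4 fluorescence, 2 hrs RT. Hill equation gives EC50 and maximal response.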

The target of test [17] is DNA polymerase eta (Homo sapiens) (UniProt Q9Y253). As to the kind of experiment: qHTS for Inhibitors of Polymerase Eta: Confirmatory Assay for Cherry-picked Compounds (AID 720502; active = well fitted curve in the direction sought with a large enough effect; an effect the other way counts as inactive or inconclusive; also: potency is read from the fitted curve at half-maximal effect). Particulars: Pol eta primer extension, TAMRA/BHQ fluorescence, 10 min. The procedure, abridged:
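Quenched-fluorescence replication assay: 10 nM Pol eta, 50 nM substrate final, 15 min compound preincubation at room temperature, 10 min kinetic reaction read at 525/598 nm.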

Test [18] in a line: qHTS profiling of the MIPE4 collection as inhibitors of Plasmodium falciparum (HB3) proliferation (AID 743347; call rule not given here;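 also: plate controls were DMSO vehicle wells for no effect and artemisinin wells for full effect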). The note with it: P. falciparum HB3 in erythrocytes, SYBR Green DNA, 72 h; at 28.5 µM (top of the series) unless noted. The method, boiled down: as §1
The nature of test [19]: VSVG counterscreen qHTS to identify inhibitors of SARS-CoV-2 cell entry (AID 1645847). Also: potency is read from the fitted curve at half-maximal effect; nearly all actives have a fitted effect of over 65% in size. The method, boiled down:
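Expi293F/hACE2 cells, overnight plating; cpd 1 h, 37C/5% CO2; + VSV-G PP (MLV pseudotyping), 48 h; supernatant removed, Bright-Glo luciferase read. Norm: VSV-G PP and bald PP wells.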

Alpha-galactosidase (Coffea arabica), sequence (Q42656 whole entry, looked up): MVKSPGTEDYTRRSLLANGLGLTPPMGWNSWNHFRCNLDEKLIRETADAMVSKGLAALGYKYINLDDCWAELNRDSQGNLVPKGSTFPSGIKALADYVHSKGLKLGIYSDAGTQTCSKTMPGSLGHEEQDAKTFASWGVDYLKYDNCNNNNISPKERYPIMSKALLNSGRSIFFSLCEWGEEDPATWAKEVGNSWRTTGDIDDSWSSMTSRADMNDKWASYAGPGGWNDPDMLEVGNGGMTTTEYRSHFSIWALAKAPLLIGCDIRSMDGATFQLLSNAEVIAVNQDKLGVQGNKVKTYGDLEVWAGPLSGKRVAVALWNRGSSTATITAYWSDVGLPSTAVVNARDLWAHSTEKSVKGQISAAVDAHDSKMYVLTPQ
DNA polymerase eta (Homo sapiens), sequence (Q9Y253 whole entry, looked up): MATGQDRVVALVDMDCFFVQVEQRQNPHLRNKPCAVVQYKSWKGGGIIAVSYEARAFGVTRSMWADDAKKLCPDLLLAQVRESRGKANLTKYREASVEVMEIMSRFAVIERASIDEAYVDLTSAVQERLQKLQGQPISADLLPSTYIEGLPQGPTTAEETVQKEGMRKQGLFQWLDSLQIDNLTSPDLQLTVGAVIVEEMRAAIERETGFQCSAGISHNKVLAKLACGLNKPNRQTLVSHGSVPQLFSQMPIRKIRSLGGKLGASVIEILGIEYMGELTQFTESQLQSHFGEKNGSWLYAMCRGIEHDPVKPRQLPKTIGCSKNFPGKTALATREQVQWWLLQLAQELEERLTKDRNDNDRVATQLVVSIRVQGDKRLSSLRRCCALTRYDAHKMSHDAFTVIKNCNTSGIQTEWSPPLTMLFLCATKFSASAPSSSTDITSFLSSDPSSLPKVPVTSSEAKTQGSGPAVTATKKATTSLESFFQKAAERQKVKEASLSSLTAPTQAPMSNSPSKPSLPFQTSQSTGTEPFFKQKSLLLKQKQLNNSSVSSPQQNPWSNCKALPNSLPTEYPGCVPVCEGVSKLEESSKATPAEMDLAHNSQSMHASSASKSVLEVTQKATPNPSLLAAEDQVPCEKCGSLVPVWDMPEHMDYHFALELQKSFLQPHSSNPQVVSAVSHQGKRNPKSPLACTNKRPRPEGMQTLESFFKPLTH
Peroxisome proliferator-activated receptor delta (Homo sapiens), sequence (Q03181 whole entry, looked up): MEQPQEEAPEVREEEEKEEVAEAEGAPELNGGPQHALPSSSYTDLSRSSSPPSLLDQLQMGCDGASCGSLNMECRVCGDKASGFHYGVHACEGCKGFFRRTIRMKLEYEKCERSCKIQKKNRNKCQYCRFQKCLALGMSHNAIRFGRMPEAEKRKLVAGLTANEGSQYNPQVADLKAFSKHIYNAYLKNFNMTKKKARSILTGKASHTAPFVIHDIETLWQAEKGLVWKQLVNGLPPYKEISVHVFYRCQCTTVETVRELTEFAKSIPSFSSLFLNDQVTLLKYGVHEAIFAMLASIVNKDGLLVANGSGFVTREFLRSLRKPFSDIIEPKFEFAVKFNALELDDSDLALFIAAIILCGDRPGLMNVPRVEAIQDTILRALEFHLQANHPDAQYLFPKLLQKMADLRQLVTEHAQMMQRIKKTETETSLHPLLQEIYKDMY

As for `CC[C@]1(O)C[C@H]2CN(CCC3=c4ccccc4=N[C]3[C@@](C(=O)OC)(c3cc4c(cc3OC)N(C)[C@H]3[C@@](O)(C(N)=O)[C@H](O)[C@]5(CC)C=CCN6CC[C@]43[C@@H]65)C2)C1`, the Potency is 38.5 nM (active) in test [1], 10.9 nM (active) in test [2] and 76.4 nM (active) in test [7]. The Potency result in test [3], in [5] and in [8] was “inactive” in each case. Besides, the outcome in test [4] and in [6] was inactive.

For `CN(C)Cc1c(C(=O)NCCOc2ccc(C(=O)NO)cc2)oc2ccccc12`, the values for the Potency in test [1] and in test [2] were 2430 nM (active) and 1370 nM (active), respectively. Further, the Potency result in [9] is “inactive”.

Compound `CC[C@H](CC[C@@H](C)[C@H]1CC[C@H]2[C@@H]3CC=C4C[C@@H](O)CC[C@]4(C)[C@@H]3CC[C@]12C)C(C)C` came in with a parasite growth, % of DMSO control in [10] of 94%. The parasite growth remaining, % of DMSO control (lower = more inhibition) in [11] was found to be 101%. Further, the parasite growth, % of control (lower = inhibition) in test [12] amounted to 179%. Further, the Potency in test [1] is 8630 nM (active); in [2], 2430 nM (active).

As to `CCCCCCN(CCCCCC)C(=O)Cc1c(-c2ccc(F)cc2)[nH]c2ccccc12`, the compound was called inactive in test [13] and in test [14].

For `O=C1NC(=O)c2cc(Nc3ccccc3)c(Nc3ccccc3)cc21`, the compound was classed as inactive in test [13] and in test [14]. Further, the Potency in test [15] was 11200 nM (active).

Turning to `C[C@]12CC[C@@H]3c4ccc(O)cc4CC[C@H]3[C@H]1CC[C@H]2O`, in test [16], the Potency entry was “inactive”.

Regarding `C[C@@H]1C[C@@H]2O[C@H]2/C=C\C=C\C(=O)Cc2c(Cl)c(O)cc(O)c2C(=O)O1`, in test [17], the Potency is 26900 nM (active).

Take `NC(=O)c1ncn([C@@H]2O[C@H](CO)[C@@H](O)[C@@H]2O)n1`: the parasite growth, % of DMSO control in test [10] amounted to 91.7%. For the same compound, in test [12], the parasite growth, % of control (lower = inhibition) worked out at 53.8%. This compound came in with a growth, % of control in [18] of 53.5%.

As for `CN(C)CCOc1ccc(C(=C(CCCl)c2ccccc2)c2ccccc2)cc1`, in test [10], the parasite growth, % of DMSO control was determined as 67.8%.

`Cc1c(NC(=O)OC[C@@H]2COCCN2)cn2ncnc(Nc3ccc4c(cnn4Cc4cccc(F)c4)c3)c12`: the Potency in test [15] is 11200 nM (active).

Regarding `Cc1cc(C(=O)N2CCN(c3cccc(Cl)c3)CC2)n(-c2ccccc2)n1`, the results for the Potency in test [7] and in test [19] were 6810 nM (active) and 3410 nM (active), respectively.

Turning to `COc1ccc(S(=O)(=O)Nc2cccnc2Nc2ccc(O)cc2)cc1`, the Potency in [7] was 1210 nM (active).

As to `CC(=O)/C=C1\C(=O)N(C)c2ccccc21`, the outcome in [14] was inactive. Besides, the Potency result in [2] was “inactive”.

Take `C[C@@H]1CC=CC=CC=CC=C[C@@H](O[C@@H]2O[C@H](C)[C@@H](O)[C@H](N)[C@H]2O)C[C@@H]2O[C@](O)(C[C@@H](O)C[C@@H]3O[C@@H]3C=CC(=O)O1)C[C@H](O)[C@@H]2C(=O)O`: the Potency result in test [2] is “inactive”.

For `COc1ccc2cc1Oc1ccc(cc1)C[C@H]1c3cc(c(OC)cc3CCN1C)Oc1c(OC)c(OC)cc3c1[C@H](C2)N(C)CC3`, in test [10], the parasite growth, % of DMSO control is 31.2%. For the same compound, the parasite growth remaining, % of DMSO control (lower = more inhibition) in test [11] came out at 72.6%. In addition, the Potency result in test [2] is “inactive”.

The values above are taken from PubChem BioAssay (NCATS).
